Values without a mark were called inactive. Results filed as inconclusive are left out. Entries that show only a call come without a potency. The source made the active and inactive calls. Unless noted, calls follow the shape of the dose curve; as a rule, active = well fitted curve in the direction sought with a large enough effect; inconclusive = small, poorly fitted or top-dose-only effect, or another doubt; inactive = no such curve, though single readings can be large; an effect the other way counts as inactive or inconclusive.
How the values were obtained:
[1] = target: Tumor susceptibility gene 101 protein (Homo sapiens) (UniProt Q99816); assay: qHTS Assay for Iinhibitors of HIV-1 Budding by Blocking the Interaction of PTAP/TSG101: Hit Validation (AID 651600); also: nearly all actives have a fitted effect of over 70% in size; also: potency is read from the fitted curve at half-maximal effect
Tumor susceptibility gene 101 protein (Homo sapiens), sequence (Q99816 whole entry, looked up, the tested form may be a part): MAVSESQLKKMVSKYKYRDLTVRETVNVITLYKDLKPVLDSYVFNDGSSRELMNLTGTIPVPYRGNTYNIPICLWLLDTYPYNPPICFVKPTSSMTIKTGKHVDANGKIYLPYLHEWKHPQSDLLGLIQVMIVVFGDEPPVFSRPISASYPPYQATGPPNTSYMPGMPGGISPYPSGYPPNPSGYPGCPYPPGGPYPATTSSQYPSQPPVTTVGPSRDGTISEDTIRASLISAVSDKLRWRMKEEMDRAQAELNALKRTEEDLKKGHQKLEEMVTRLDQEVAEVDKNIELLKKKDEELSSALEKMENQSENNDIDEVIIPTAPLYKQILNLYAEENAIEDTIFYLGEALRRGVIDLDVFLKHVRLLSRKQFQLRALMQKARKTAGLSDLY
Method in brief: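 Tsg101 binding domain 10 uM + FITC-PTAP peptide 50 nM (final), 10 mM HEPES pH 7.5/0.15 M NaCl/0.01% Tween 20/3 mM EDTA/0.1 mM TCEP; 20 min RT; FP read, FITC filters.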

[2] = target: Rap guanine nucleotide exchange factor 3 (Homo sapiens) (UniProt O95398); assay: Confirmatory qHTS for antagonist of cAMP-regulated guanine nucleotide exchange factor 3 (EPAC1) (AID 1645880); details: EPAC1 Rap1B-BODIPY-GDP exchange, fluorescence; activity, negative = inhibition: at 115 µM (top of the series); also: nearly all actives have a fitted effect of over 55% in size; also: potency is read from the fitted curve at half-maximal effect
Rap guanine nucleotide exchange factor 3 (Homo sapiens), sequence (O95398 whole entry, looked up): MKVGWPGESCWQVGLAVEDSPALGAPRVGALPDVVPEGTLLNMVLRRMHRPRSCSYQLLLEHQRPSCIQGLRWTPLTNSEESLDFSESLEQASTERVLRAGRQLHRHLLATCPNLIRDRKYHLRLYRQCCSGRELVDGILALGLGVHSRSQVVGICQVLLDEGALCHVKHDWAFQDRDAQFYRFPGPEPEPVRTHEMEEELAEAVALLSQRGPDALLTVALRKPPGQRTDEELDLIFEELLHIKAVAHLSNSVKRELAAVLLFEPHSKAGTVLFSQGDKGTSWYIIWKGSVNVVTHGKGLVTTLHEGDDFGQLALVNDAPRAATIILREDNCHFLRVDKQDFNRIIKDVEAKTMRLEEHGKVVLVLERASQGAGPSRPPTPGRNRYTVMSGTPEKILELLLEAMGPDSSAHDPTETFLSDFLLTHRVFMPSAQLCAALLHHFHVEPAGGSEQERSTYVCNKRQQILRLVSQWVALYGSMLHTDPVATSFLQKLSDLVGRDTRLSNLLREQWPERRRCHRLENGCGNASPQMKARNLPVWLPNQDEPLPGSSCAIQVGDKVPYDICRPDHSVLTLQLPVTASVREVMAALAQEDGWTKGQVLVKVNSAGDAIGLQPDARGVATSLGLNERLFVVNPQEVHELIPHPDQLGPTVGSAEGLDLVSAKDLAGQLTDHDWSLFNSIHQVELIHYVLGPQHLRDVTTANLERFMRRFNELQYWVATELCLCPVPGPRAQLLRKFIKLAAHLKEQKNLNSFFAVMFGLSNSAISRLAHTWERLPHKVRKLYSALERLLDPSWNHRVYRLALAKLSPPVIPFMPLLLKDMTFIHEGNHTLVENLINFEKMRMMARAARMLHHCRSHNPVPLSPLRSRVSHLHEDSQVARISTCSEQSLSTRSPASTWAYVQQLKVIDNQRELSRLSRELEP
Method in brief: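 Nucleotide exchange uses 100 nM EPAC1, 250 nM RAP1B-BODIPY-GDP and 50 uM GDP, with compounds in a concentration-titration series. After 5 min at room temperature, fluorescence (480 nm ex/540 nm em) is read every 5 min for 30 min. Data are normalized to control ATA and DMSO.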

[3] = target: Rap guanine nucleotide exchange factor 4 (Homo sapiens) (UniProt Q8WZA2); assay: Confirmatory qHTS for agonist of cAMP-regulated guanine nucleotide exchange factor 4 (EPAC2) (AID 1645884);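 also: nucleotide exchange releases bodipy-GDP from Rap1 and this lowers its fluorescence; nearly all actives have a fitted effect of over 65% in size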; also: potency is read from the fitted curve at half-maximal effect
Rap guanine nucleotide exchange factor 4 (Homo sapiens), sequence (Q8WZA2 whole entry, looked up): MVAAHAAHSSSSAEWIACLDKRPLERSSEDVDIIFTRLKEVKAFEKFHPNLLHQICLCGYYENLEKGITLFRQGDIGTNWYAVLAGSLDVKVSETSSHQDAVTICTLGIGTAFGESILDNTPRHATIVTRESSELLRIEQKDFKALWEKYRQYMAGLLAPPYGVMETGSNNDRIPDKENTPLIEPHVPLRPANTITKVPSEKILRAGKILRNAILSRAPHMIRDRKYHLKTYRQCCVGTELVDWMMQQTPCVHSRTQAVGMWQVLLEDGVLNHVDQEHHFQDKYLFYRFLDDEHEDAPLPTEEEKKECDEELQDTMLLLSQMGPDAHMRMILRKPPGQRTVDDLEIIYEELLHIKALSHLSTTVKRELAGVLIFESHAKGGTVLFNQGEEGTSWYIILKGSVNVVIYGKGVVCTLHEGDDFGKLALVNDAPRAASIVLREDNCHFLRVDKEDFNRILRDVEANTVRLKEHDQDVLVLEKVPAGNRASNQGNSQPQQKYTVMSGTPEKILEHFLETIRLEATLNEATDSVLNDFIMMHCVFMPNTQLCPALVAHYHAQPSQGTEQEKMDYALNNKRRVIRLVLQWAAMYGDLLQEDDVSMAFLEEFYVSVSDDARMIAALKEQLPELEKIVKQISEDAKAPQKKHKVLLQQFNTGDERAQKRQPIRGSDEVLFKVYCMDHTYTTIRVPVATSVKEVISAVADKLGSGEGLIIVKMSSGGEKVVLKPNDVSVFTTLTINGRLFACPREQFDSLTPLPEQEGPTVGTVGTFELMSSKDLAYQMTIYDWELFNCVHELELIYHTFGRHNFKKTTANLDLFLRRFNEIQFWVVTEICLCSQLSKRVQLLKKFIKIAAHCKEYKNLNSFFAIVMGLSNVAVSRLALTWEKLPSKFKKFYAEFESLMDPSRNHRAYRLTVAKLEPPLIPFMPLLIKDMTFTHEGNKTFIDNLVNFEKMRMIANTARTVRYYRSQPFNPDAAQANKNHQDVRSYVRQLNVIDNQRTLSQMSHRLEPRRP

[4] = target: Rap guanine nucleotide exchange factor 4 (Homo sapiens) (UniProt Q8WZA2); assay: Confirmatory qHTS for antagonist of cAMP-regulated guanine nucleotide exchange factor 4 (EPAC2) (AID 1645885); also: nearly all actives have a fitted effect of over 25% in size; also: potency is read from the fitted curve at half-maximal effect
[5] = target: Rap guanine nucleotide exchange factor 3 (Homo sapiens) (UniProt O95398); assay: Counterscreen qHTS for antagonist of cAMP-regulated guanine nucleotide exchange factor 3 (EPAC1) (AID 1645888);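 also: fluorescence loss as bound BODIPY-GDP is released from Rap1B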
Method in brief: (§1)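 Rap1B-BODIPY-GDP 250 nM + GDP 50 uM; cpds 7-pt, final 9.74 nM–152 uM (activator mode) or from 7.32 nM upwards (inhibitor mode); RT; FI 480/540 nm at 5 and 30 min, then ± cAMP, reread.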

[6] = target: Rap guanine nucleotide exchange factor 3 (Homo sapiens) (UniProt O95398); assay: Counterscreen qHTS for agonist of cAMP-regulated guanine nucleotide exchange factor 3 (EPAC1) (AID 1645889); also: nearly all actives have a fitted effect of over 40% in size; also: potency is read from the fitted curve at half-maximal effect
Method in brief: as §1

[7] = qHTS for Inhibitors of the vitamin D receptor (VDR): Hit Validation using a Texas Red Assay (AID 602201)
Method in brief: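 After a 2-hour room-temperature incubation, polarization of Texas-Red emission was read (Ex 595 nm/Em 615 nm). Final mix contained 7 nM Texas Red, 1.5 uM VDR-LBD and LG19078.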

[8] = Stat Signaling Pathway (AID 446; active = well fitted curve in either direction with a large enough effect, not every such curve was filed as active;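 also: ME-180 cervical cancer cells given 40 pM IL-6 alongside compound; SIE-controlled beta-lactamase reporter measured as 460/530 nm FRET emission ratio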)
Method in brief: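 ME-180 SIE-bla cells; overnight plating; cpd + IL-6 40 pM, 5 h, 37 C; LiveBLAzer 2.5 h RT; 460/530 nm emission ratio. Normalized to 300 pM IL-6 and 125 nM JAK inhibitor controls.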

[9] = target: Glucocorticoid receptor (Homo sapiens) (UniProt P04150); assay: GR-GFP Redistribution (AID 450;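 active = compounds whose dose series gives a full or clear partial fitted curve of increased nuclear translocation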; also: potency is read from the fitted curve at half-maximal effect); details: U2OS GR-GFP nuclear translocation, laser cytometry, 2 h
Glucocorticoid receptor (Homo sapiens), sequence (P04150 whole entry, looked up): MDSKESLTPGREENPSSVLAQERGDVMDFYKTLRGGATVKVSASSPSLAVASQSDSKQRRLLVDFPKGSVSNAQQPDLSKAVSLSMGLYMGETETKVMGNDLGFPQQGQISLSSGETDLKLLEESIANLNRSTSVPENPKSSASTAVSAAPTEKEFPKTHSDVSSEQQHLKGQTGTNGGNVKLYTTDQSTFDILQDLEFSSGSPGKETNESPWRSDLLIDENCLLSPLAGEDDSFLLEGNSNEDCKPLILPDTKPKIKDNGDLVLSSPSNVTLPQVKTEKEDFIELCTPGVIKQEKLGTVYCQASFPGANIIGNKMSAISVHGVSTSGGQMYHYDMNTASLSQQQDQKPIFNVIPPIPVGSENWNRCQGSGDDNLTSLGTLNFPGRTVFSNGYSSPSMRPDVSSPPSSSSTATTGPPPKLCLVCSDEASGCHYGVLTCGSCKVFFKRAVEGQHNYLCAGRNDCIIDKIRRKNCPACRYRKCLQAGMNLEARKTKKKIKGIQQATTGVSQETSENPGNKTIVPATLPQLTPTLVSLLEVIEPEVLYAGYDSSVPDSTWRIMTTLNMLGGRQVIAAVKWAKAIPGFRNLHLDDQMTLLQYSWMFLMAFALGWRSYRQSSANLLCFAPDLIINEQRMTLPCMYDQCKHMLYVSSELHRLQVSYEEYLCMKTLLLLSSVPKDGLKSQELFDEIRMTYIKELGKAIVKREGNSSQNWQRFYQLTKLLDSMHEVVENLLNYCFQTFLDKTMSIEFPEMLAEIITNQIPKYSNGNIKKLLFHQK

[10] = AP1 Signaling Pathway (AID 357; active = well fitted curve in either direction with a large enough effect, not every such curve was filed as active;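 also: ME-180 reporter cells stimulated with EGF at its EC50 level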); details: ME-180 AP-1-bla reporter, EGF-induced, beta-lactamase ratio, 5 h; at 7.69 µM (top of the series) unless noted
Method in brief: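 First, ME-180 AP-1-bla cells were cultured overnight at 37 °C in low-serum Opti-MEM. Next, titrated compounds with EC50 EGF were incubated 5 hours. Finally, CCF4 was added for 2.5 hours and the 460/530 nm ratio recorded.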

[11] = qHTS Assay for Identification of Small Molecule Agonists for Hypoxia Response Element Signaling Pathway (AID 914; active = well fitted activation curve with a large enough effect in the signal ratio, with a control signal flat, not every such curve was filed as active; the % refers to the signal ratio; also: potency is read from the fitted curve at half-maximal effect); details: ME-180 (cervical carcinoma) HRE-bla reporter, beta-lactamase ratio, CoCl2, 17 h; activation: stronger effect = higher value
Method in brief: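 Cells were plated overnight, pin-dosed with compound in a titration series, co-stimulated with EC50 CoCl2 and incubated 17 hours at 37 degrees Celsius. CCF4 substrate was then loaded, and AC50 values came from the 460nm/530nm ratio.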

Structure (SMILES): Nc1ccc2nc3c(=O)n(CCc4ccccc4)c(=O)[nH]c3nc2c1
- Potency [1]: 3.26 µM (active)
- Potency [2]: inactive
- Potency [3]: 100 µM (active)
- Potency [4]: 42.6 µM (active)
- Potency [5]: inactive
- Potency [6]: 70.8 µM (active)

Structure (SMILES): Cc1ccccc1-n1c(O)c(/C=C/C=Nc2ccccc2)c(=O)[nH]c1=O
- Potency [2]: inactive
- Potency [3]: 112 µM (active)
- Potency [4]: inactive
- Potency [5]: inactive
- Potency [6]: 39.8 µM (active)

Structure (SMILES): COC(=O)c1c(SC)nc2ccccc2c1OCc1ccc(C)cc1C
- Potency [2]: inactive
- Potency [3]: inactive
- Potency [4]: inactive
- Potency [5]: inactive
- Potency [6]: inactive

Structure (SMILES): CCC1(c2ccccc2)NC(=O)N(CC(=O)Nc2ccc(OC)nc2)C1=O (centres undefined)
- Potency [1]: 18.3 µM (active)
- Potency [2]: inactive
- activation [3]: 15.1% [at 17.1 µM, percent relative to cAMP agonist control]
- Potency [4]: inactive
- activity change, negative = inhibition [5]: -15.6% [at 30.8 µM]
- activation [6]: 14.8% [at 30.8 µM]

Structure (SMILES): CC(=O)Nc1sc2c(c1-c1nc3ccccc3s1)CN(C(C)C)CC2
- Potency [2]: inactive
- activation [3]: 18.6% [at 17.1 µM, percent relative to cAMP agonist control]
- Potency [4]: inactive
- activity change, negative = inhibition [5]: 28.4% [at 30.8 µM]
- Potency [6]: 10 µM (active)

Structure (SMILES): COc1ccc2oc(C)c(C(=O)c3ccccc3)c2c1
- Potency [2]: inactive
- activation [3]: 5.91% [at 17.1 µM, percent relative to cAMP agonist control]
- Potency [4]: inactive
- activity change, negative = inhibition [5]: 1.7% [at 30.8 µM]
- activation [6]: 7.36% [at 30.8 µM]

Structure (SMILES): COc1cc(/C=C2/C(=O)c3cccc([N+](=O)[O-])c3C2=O)c(Br)cc1O
- Potency [7]: inactive
- Potency [2]: 23.9 µM (active)
- Potency [3]: inactive
- outcome [4]: inactive; activator; fitted 0.0301 uM [at 12.7 µM]
- Potency [5]: inactive
- Potency [6]: 31.6 µM (active)

Structure (SMILES): O=C(O)c1ccccc1C1=Nc2ccc(O)cc2Oc2cc(O)ccc21
- Potency [1]: 13 µM (active)
- Potency [2]: inactive
- activation [3]: 14.2% [at 17.1 µM, percent relative to cAMP agonist control]
- Potency [4]: inactive
- activity change, negative = inhibition [5]: -1.01% [at 30.8 µM]
- Potency [6]: 15.8 µM (active)

Structure (SMILES): O=c1oc2c3c4c(cc2c(C(F)(F)F)c1CCN1CCOCC1)CCCN4CCC3
- outcome [8]: inactive
- Potency [9]: > 20.6 µM
- Potency [2]: inactive
- Potency [3]: 100 µM (active)
- Potency [4]: inactive
- Potency [5]: inactive
- Potency [6]: 17.8 µM (active)

Structure (SMILES): CC(C)n1cc(/C=C/c2cc[n+](C)cc2)c2ccccc21
- Potency [2]: inactive
- Potency [3]: 112 µM (active)
- Potency [4]: inactive
- Potency [5]: inactive
- Potency [6]: 56.2 µM (active)

Structure (SMILES): Cc1nn(C)c(C)c1N1C(=O)c2cccc3c(N)ccc(c23)C1=O
- Potency [1]: 2.59 µM (active)
- Potency [2]: inactive
- Potency [3]: 5.01 µM (active)
- Potency [4]: inactive
- activity change, negative = inhibition [5]: 353% [at 30.8 µM]
- Potency [6]: 11.2 µM (active)

Structure (SMILES): CCOc1cc(/C=C2\CCCc3c2nc2ccccc2c3C(=O)O)ccc1OC
- Potency [2]: inactive
- Potency [3]: 112 µM (active)
- Potency [4]: inactive
- Potency [5]: inactive
- Potency [6]: 100 µM (active)

Structure (SMILES): CCN(CC)c1ccc(/C=C(\C#N)C(=O)c2ccc(Br)cc2)cc1
- Potency [1]: inactive
- Potency [2]: inactive
- Potency [3]: 112 µM (active)
- Potency [4]: inactive
- Potency [5]: inactive

Structure (SMILES): COc1cccc2c1C(=O)c1c(O)c3c(c(O)c1C2=O)CC(O)(C(C)=O)CC3OC1CC(N(C)C)C(O)C(C)O1 (centres undefined)
- Potency [1]: 9.19 µM (active)
- Potency [2]: inactive
- activation [3]: 10.6% [at 17.1 µM, percent relative to cAMP agonist control]
- Potency [4]: inactive
- activity change, negative = inhibition [5]: 80.1% [at 30.8 µM]

Structure (SMILES): Cc1ccc[n+](-c2nc([O-])sc2C=O)c1
- Potency [1]: 4.61 µM (active)
- Potency [2]: inactive
- Potency [3]: 100 µM (active)
- Potency [4]: inactive
- Potency [5]: inactive
- Potency [6]: 39.8 µM (active)

Structure (SMILES): O=[N+]([O-])c1ccc(N(c2ccccc2)c2ccccc2)cc1
- Potency [2]: inactive
- activation [3]: 3.9% [at 17.1 µM, percent relative to cAMP agonist control]
- Potency [4]: inactive
- activity change, negative = inhibition [5]: -24.8% [at 30.8 µM]
- activation [6]: 15.8% [at 30.8 µM]

Structure (SMILES): Cc1ccc2oc(=O)c(/C=C(\O)c3ccccc3)nc2c1
- Potency [1]: inactive
- Potency [2]: inactive
- activation [3]: 10.1% [at 17.1 µM, percent relative to cAMP agonist control]
- Potency [4]: inactive
- activity change, negative = inhibition [5]: 0.517% [at 30.8 µM]
- activation [6]: 12.5% [at 30.8 µM]

Structure (SMILES): Cc1n[nH]c(C)c1N1C(=O)c2cccc3c(N4CCCCCC4)ccc(c23)C1=O
- Potency [1]: 20.6 µM (active)
- Potency [2]: inactive
- Potency [3]: 112 µM (active)
- Potency [4]: inactive
- Potency [5]: inactive
- Potency [6]: 12.6 µM (active)

Structure (SMILES): Cc1nc2ccccc2n2c(O)c(CC(=O)O)cc12
- Potency [1]: 14.6 µM (active)
- Potency [2]: inactive
- Potency [3]: 112 µM (active)
- Potency [4]: inactive
- Potency [5]: inactive
- Potency [6]: 44.7 µM (active)

Structure (SMILES): CCN(CC)c1ccc2cc(C(=O)Nc3ccccn3)c(=O)oc2c1
- activity change, negative = inhibition [10]: 7.12% [at 17.2 µM]
- Potency [9]: > 20.6 µM
- Potency [11]: 3.98 µM (active)
- Potency [2]: inactive
- Potency [3]: 100 µM (active)
- Potency [4]: inactive
- Potency [5]: inactive
- Potency [6]: inactive

From PubChem BioAssay (NCATS)
